In PubChem BioAssay:
Activity calls are given as the source filed them. Unless noted, no rule for the calls is given here.

Tests used:
[1] = system: Wnt5a (protein binding on small-molecule microarray); test: Wnt5a binders on small-molecule microarray, primary screen, biophysical, 635/667 nm fluorescence (AID 1142); conditions: 635 nm fluorescence, higher = more signal;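 also: fluorescence read at 667 nm with signal to noise per printed feature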
[2] = cell viability in Huh7 cells, primary screen, cytotoxicity control for HCV replication inhibitor project, CellTiter-Glo luminescence, basal, 48 h (AID 1143); conditions: Huh7 HCV replicon, higher = more signal, called active from +8 up or from −8 down;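 also: Huh7 hepatoma cells carrying a hepatitis C replication reporter with no stimulus; test concentration not given here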
[3] = P. aeruginosa biofilm formation inhibitors, primary screen, PAO1 strain, BacTiter-Glo luminescence, LB-PBS (AID 1144); conditions: 12 h, higher = more signal
[4] = CREB reporter modulators without forskolin, primary screen, cell-based, PC12, CRE-LacZ reporter, unstimulated (AID 1145); conditions: no forskolin, luminescence, 4.5 h, higher = more signal, called active from +8 up or from −8 down
[5] = CREB reporter modulators under forskolin, primary screen, cell-based, PC12, CRE-LacZ reporter, forskolin-stimulated (AID 1146); conditions: luminescence, 4.5 h, higher = more signal, called active from +8 up or from −8 down;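 also: PC12 cells with 6xCRE LacZ reporter stimulated by forskolin 10 µM; beta-galactosidase reporter signal reflecting CREB driven transcription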
[6] = biological target: Streptavidin (Streptomyces avidinii) (UniProt P22629); test: streptavidin binders on small-molecule microarray, primary screen, artefact control for SMM compound annotation, biophysical, 635/667 nm fluorescence (AID 1147); conditions: streptavidin binding, higher = more signal;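 also: signal reflects streptavidin binding to arrayed compounds as a control protein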
[7] = small-molecule binders of probe aInhba, primary screen, biochemical, small-molecule microarray, 635/667 nm fluorescence (AID 1148); conditions: higher = more signal;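 also: score merges 667nm spot fluorescence with signal-to-noise for antibody binding to printed compounds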
Torsin-1A (Homo sapiens) [8] = biological target: Torsin-1A (Homo sapiens) (UniProt O14656); test: torsin A binders from cell lysate, primary screen, small-molecule microarray, wild-type, 635/667 nm (AID 1149); conditions: COS7 hTOR1A-WT lysate, 635 nm fluorescence, higher = more signal
Torsin-1A (Homo sapiens) [9] = biological target: Torsin-1A (Homo sapiens) (UniProt O14656); test: small-molecule binders of mutant TOR1A in lysate, primary screen, cell lysate, small-molecule microarray, COS7 lysate, 635/667 nm fluorescence (AID 1150); conditions: COS7 hTOR1A mutant lysate, 635 nm fluorescence, higher = more signal;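 also: score pools 667 nm emission and signal to noise measuring lysate protein binding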
[10] = system: Sonic hedgehog protein (Shh); test: small-molecule binders of Shh protein, primary screen, biochemical, small-molecule microarray, 635/667 nm fluorescence (AID 1151); conditions: small-molecule microarray binding, 635 nm fluorescence; higher = more signal;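 also: Shh protein binding to compounds spotted on small-molecule microarray slides; score combines spot fluorescence intensity with signal-to-noise across triplicate slides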

Streptavidin (Streptomyces avidinii), sequence (P22629 whole entry, looked up): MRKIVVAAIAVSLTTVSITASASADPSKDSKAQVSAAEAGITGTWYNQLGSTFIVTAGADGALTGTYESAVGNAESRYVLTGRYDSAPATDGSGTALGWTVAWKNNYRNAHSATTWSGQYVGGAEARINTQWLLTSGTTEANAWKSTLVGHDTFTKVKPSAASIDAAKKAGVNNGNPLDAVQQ
Torsin-1A (Homo sapiens), sequence (O14656 whole entry, looked up): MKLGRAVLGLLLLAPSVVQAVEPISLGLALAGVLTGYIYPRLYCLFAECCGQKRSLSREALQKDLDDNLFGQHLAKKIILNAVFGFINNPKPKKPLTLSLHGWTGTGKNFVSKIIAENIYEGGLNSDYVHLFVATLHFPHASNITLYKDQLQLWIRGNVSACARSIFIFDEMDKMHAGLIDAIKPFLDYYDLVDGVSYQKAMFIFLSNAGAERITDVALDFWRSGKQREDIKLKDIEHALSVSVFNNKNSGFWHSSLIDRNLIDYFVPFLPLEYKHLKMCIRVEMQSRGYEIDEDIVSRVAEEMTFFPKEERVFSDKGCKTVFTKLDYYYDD

Row | Structure (SMILES) | composite z-score [1] | z-score [2] | z-score [3] | z-score [4] | z-score [5] | composite z-score [6] | composite z-score [7] | composite z-score (Torsin-1A (Homo sapiens) [8]) | composite z-score (Torsin-1A (Homo sapiens) [9]) | composite z-score [10]
1 | CCOC(=O)C1=NO[C@]2(C=C(Br)C3(OCCCO3)[C@H]3O[C@H]32)C1 | 0.0562 | 0.974 (inactive) | 0.892 (inactive) | -0.254 (inactive) | 1.65 (inactive) | -0.468 | -0.163 | 0.748 | 1.42 | 0.0095
2 | C[C@@H](ON=C1[C@H]2CCn3c(=O)n(-c4ccccc4)c(=O)n3[C@H]2[C@H](O)[C@@H]2O[C@H]12)c1cn([C@@H]2COC[C@H]2O)nn1 | 0.134 | 0.981 (inactive) | 0.58 (inactive) | 0.085 (inactive) | 0.258 (inactive) | 0.189 | 0.0028 | 0.436 | 0.63 | 0.438
3 | CC(C)(C)N1C(=O)[C@H]2[C@H]3[C@H](O)[C@H](O)CC(=O)[C@H]3CC[C@H]2C1=O | -0.0509 | -1.06 (inactive) | 0.925 (inactive) | 0.62 (inactive) | 0.95 (inactive) | -0.0955 | -0.0405 | 0.128 | 0.29 | 0.696
4 | CC(C)=CCCC(C)=CCON=C1C[C@@H](O)[C@@H](O)[C@@H]2[C@@H]3C(=O)N(c4ccc(F)cc4F)C(=O)[C@@H]3CC[C@@H]12 | 0.291 | -1.52 (inactive) | -0.665 (inactive) | 1.24 (inactive) | 0.671 (inactive) | 1.45 | -0.152 | 0.815 | -0.0827 | 1.97
5 | O=C1C[C@@H](O)[C@@H](O)[C@@H]2[C@@H]3C(=O)N(Cc4ccc5c(c4)OCO5)C(=O)[C@@H]3CC[C@H]12 | -0.005 | -0.104 (inactive) | -0.396 (inactive) | 0.516 (inactive) | 0.244 (inactive) | 0.139 | -0.152 | 0.0825 | 0.339 | 0.256
6 | CC(C)CON=C1C[C@@H](O)[C@@H](O)[C@@H]2[C@@H]3C(=O)N(c4cccc(Oc5ccccc5)c4)C(=O)[C@@H]3CC[C@@H]12 | 0.0462 | -1.26 (inactive) | 0.272 (inactive) | -0.11 (inactive) | 0.0421 (inactive) | 0.977 | -0.016 | 0.486 | 0.181 | 1.7
7 | CCOC(=O)C1=NO[C@@]2(C=C(Br)C3(OCCCO3)[C@H]3O[C@H]32)C1 | 0.4 | 0.164 (inactive) | 0.208 (inactive) | -0.258 (inactive) | 0.572 (inactive) | 1.45 | -0.0313 | 0.712 | 0.332 | 0.959
8 | CCOC(=O)NN=C1C[C@@H](O)[C@@H](O)[C@@H]2[C@@H]3C(=O)N(Cc4ccc5c(c4)OCO5)C(=O)[C@@H]3CC[C@H]12 | -0.193 | -0.136 (inactive) | 1.46 (inactive) | -0.658 (inactive) | 0.619 (inactive) | -0.563 | -0.128 | -0.566 | -0.282 | 0.14
9 | CCCCc1nc2c(c3c1C[C@H](C)OC3)CN(CCOc1ccccc1)CC2 | 0.0426 | -1.65 (inactive) | -2.34 (inactive) | 7.15 (inactive) | -1.03 (inactive) | 0.501 | -0.1 | 0.599 | -0.0271 | 1.32
10 | COc1cccc([C@H]2Oc3ccc(OC)cc3C(=NO[C@H](C)c3cn([C@H](CO)Cc4ccccc4)nn3)[C@@H]2O)c1 | -0.0943 | 0.474 (inactive) | 0.829 (inactive) | 3.87 (inactive) | -0.345 (inactive) | -0.706 | -0.104 | -0.0667 | 1.44 | 0.326
11 | CCOC(=O)[C@H](CC(C)C)NC(=O)CCC1CC(OC(=O)NCc2cccc3ccccc23)CC2(CCCC(COC(=O)NCc3ccncc3)O2)O1 (stereo not given in full) | -0.0656 | -0.905 (inactive) | -0.243 (inactive) | 0.562 (inactive) | 0.633 (inactive) | 0.629 | 0.0074 | 0.126 | 0.565 | 1.25
12 | CCCNC(=O)OC[C@H]1O[C@H](CCON=C(C)C)C=C[C@@H]1Oc1ccc(OC)cc1 | -0.0092 | 0.599 (inactive) | -0.523 (inactive) | -0.152 (inactive) | -0.315 (inactive) | 0.102 | -0.0791 | -0.0198 | -0.0963 | -0.318
13 | COc1ccc(O[C@H]2C=C[C@@H](c3ccccc3)O[C@@H]2COC(=O)CCC(C)=NOC[C@@H](O)[C@H]2O[C@@H]3OC(C)(C)O[C@@H]3[C@H]2O)cc1 | 0.383 | -0.119 (inactive) | -0.108 (inactive) | -1.14 (inactive) | -0.866 (inactive) | 1.15 | -0.0963 | 0.624 | 0.891 | 1.14
14 | Cc1ccc(S(=O)(=O)OC[C@H]2CN3[C@H](c4ccc(Br)cc4)[C@@H](C)CC[C@H]3C(=O)O2)cc1 | 0.114 | -1.25 (inactive) | -1.43 (inactive) | 2.01 (inactive) | 0.535 (inactive) | 0.487 | -0.128 | 0.782 | 0.44 | 0.362
15 | O=C(NN=C1C[C@@H](O)[C@@H](O)[C@@H]2[C@@H]3C(=O)N(Cc4ccccc4)C(=O)[C@@H]3CC[C@@H]12)OCc1ccccc1 | -0.0896 | -0.381 (inactive) | -0.526 (inactive) | 0.248 (inactive) | 0.121 (inactive) | -0.418 | -0.239 | 0.815 | 0.819 | -0.0067
16 | COc1ccc(O[C@@H]2[C@H](O)CO[C@@H]2C=Cc2ccccc2)cc1 | 0.059 | -2.79 (inactive) | -0.828 (inactive) | -0.613 (inactive) | -0.736 (inactive) | -0.0696 | -0.128 | -0.071 | 0.55 | 0.503
17 | COc1ccc(C#C[C@@H]2C=C[C@H](OC(C)=O)[C@@H](COC(C)=O)O2)cc1 | 0.392 | -3.46 (inactive) | 0.132 (inactive) | 0.291 (inactive) | 1.08 (inactive) | 0.271 | 0.0442 | 0.244 | 0.267 | 0.882
